DUX4 txn inh: DUX4-mediated transcription inhibition. 293T-iDUX4 ZSCAN4-Gaussia luciferase reporter, 24 h; hits give low values. 0.8% of 37,000 active. activity change, negative = inhibition, % (concentration not given with the values);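 active = mean inhibition of at least 10% in the main channel, exceeding the control channel by a set limit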
Large screens that a line does not name were inactive; ! = not confirmed by another sample. Shown is part of a subset that was picked to be rich in hits.

COc1ccc(CN(C)C[C@@H]2OCc3cn(nn3)CCCC(=O)N([C@@H](C)CO)C[C@H]2C)cc1	none
COc1cccc(C(=O)N2C[C@@H]3[C@H](c4ccccc42)[C@@H](CO)N3C(C)=O)c1	none
CC(=O)N(C)C[C@H]1OCc2ccccc2-c2c(n(C)c3ccccc23)C(=O)N([C@H](C)CO)C[C@@H]1C	none
O=C(Nc1cccc(F)c1)N1C[C@@H]2N[C@H](C1)C2c1ccc(-c2ccc(F)cc2)cc1 (stereo partly drawn)	none
COc1ccc(S(=O)(=O)Nc2ccc3c(c2)C(=O)N([C@@H](C)CO)C[C@@H](C)[C@@H](CN(C)Cc2ccncc2)O3)cc1	none
CC(=O)N(C)C[C@@H]1OCc2ccccc2-c2c(n(C)c3ccccc23)C(=O)N([C@H](C)CO)C[C@@H]1C	none
COc1ccccc1CN1CC2(C1)[C@@H](c1ccccc1)[C@@H](CO)N2Cc1ccccc1	DUX4 txn inh -55
CC(C)(O)C#Cc1ccc([C@H]2[C@H](CO)N3CCCCN(C(=O)c4ccc(F)cc4)C[C@@H]23)cc1	none
COc1ccccc1CN1[C@H](CO)[C@H]2c3ccccc3N(C(=O)C3CCOCC3)C[C@H]21	none
O=C(c1ccncc1)N1CC2(C1)[C@H](c1ccccc1)[C@@H](CO)N2CC1CC1	none
Fc1ccc(-c2ccc(C3[C@@H]4CN(Cc5cccc(F)c5)C[C@H]3N4)cc2)cc1 (stereo partly drawn)	DUX4 txn inh -36!
CN(C)C(=O)c1ccc(-c2ccc3c(c2)[C@@H]2[C@@H](CCN2Cc2ccc4c(c2)OCO4)[C@@H](CO)N3)cc1	none
O=C(c1ccccc1)N1CC[C@H]2[C@H](CO)Nc3ccc(C#Cc4cccc(F)c4)cc3[C@H]21	none
COCC(=O)N1CC[C@@H]2[C@@H](CO)Nc3ccc(C#Cc4ccc(F)cc4)cc3[C@@H]21	none
O=C(C[C@@H]1C[C@@H]2c3cc(NC(=O)Nc4ccc(C(F)(F)F)cc4)ccc3O[C@@H]2[C@H](CO)O1)NCc1ccc(Cl)cc1	none
C[C@@H]1CN([C@H](C)CO)C(=O)c2ccccc2-c2ccccc2CO[C@@H]1CN(C)Cc1ccc(Cl)c(Cl)c1	DUX4 txn inh -52
C[C@@H]1CN([C@@H](C)CO)C(=O)c2c(c3ccccc3n2C)-c2ccccc2CO[C@@H]1CN(C)C(=O)c1cc(Cl)cc(Cl)c1	DUX4 txn inh -42
CCNC(=O)C[C@@H]1CC[C@H]2[C@H](COc3ccc(NC(C)=O)cc3C(=O)N2C)O1	none
COc1cccc(-c2ccc(C3[C@H]4CNC[C@@H]3N4Cc3ccccc3F)cc2)c1 (stereo partly drawn)	none
COc1cccc(CNC(=O)C[C@H]2CC[C@@H]3[C@@H](COc4ccc(NS(=O)(=O)c5ccccc5F)cc4C(=O)N3C)O2)c1	none
Cc1ccccc1-c1ccc([C@@H]2[C@H]3CN(C(=O)Nc4cccc(F)c4)CCCCN3[C@H]2CO)cc1	DUX4 txn inh -43
N#Cc1ccc(-c2ccc3c(c2)[C@@H]2[C@@H](CCN2C(=O)CN2CCOCC2)[C@@H](CO)N3)cc1	none
Cc1cccc(-c2ccc(C3[C@H]4CNC[C@@H]3N4Cc3cccc(F)c3)cc2)c1 (stereo partly drawn)	none
Cc1noc(C)c1NC(=O)N(C)C[C@@H]1Oc2c(NC(=O)c3nc4ccccc4s3)cccc2C(=O)N([C@H](C)CO)C[C@H]1C	none
COc1cc(CN2CC3(CCN(C(=O)NC(C)C)CC3)c3c(n(C)c4cc(OC)ccc34)[C@H]2CO)cc(OC)c1	none
C/C=C/c1ccc([C@@H]2[C@H]3CN(CCC(F)(F)F)CCCCN3[C@H]2CO)cc1	none
Cc1ccccc1NC(=O)Nc1ccc2c(c1)C(=O)N(C)[C@@H]1CC[C@H](CC(=O)NCC3CC3)O[C@@H]1CO2	none
COc1ccc2c3c(n(C)c2c1)[C@H](CO)N(C)CC31CN(C(=O)c2ccccc2F)C1	DUX4 txn inh -32
C[C@@H]1CN([C@H](C)CO)C(=O)c2cc(NC(=O)C3CC3)ccc2O[C@H]1CN(C)S(=O)(=O)c1ccccc1	none
COc1ccc2c3c(n(C)c2c1)[C@@H](CO)N(C(=O)c1ccc(F)cc1)CC31CCN(CC2CC2)CC1	none
C/C=C/c1cnc2c(c1)C(=O)N([C@H](C)CO)C[C@@H](C)[C@@H](CN(C)Cc1ccncc1)O2	none
CCCC(=O)N1CCC2(CC1)CN[C@H](CO)c1c2c2ccc(OC)cc2n1C	none
CN1CCN(C(=O)[C@H]2[C@H](CO)[C@H]3Cn4c(cccc4=O)[C@@H]2N3S(=O)(=O)c2ccccc2F)CC1	none
C[C@H]1CN([C@@H](C)CO)C(=O)CCCn2cc(nn2)CO[C@H]1CN(C)C(=O)c1ccncc1	none
C[C@H]1CN([C@@H](C)CO)S(=O)(=O)c2ccc(Br)cc2O[C@@H]1CN(C)C(=O)CCN1CCCCC1	none
O=C(c1ccc2c(c1)OCO2)N1CC[C@@H]2[C@H](CO)Nc3ccc(-c4ccccc4)cc3[C@@H]21	none
O=C(C[C@@H]1C[C@H]2c3cc(NC(=O)Cc4ccncc4)ccc3O[C@H]2[C@@H](CO)O1)NCc1ccc(-c2ccccc2)cc1	DUX4 txn inh -31.4
C[C@H]1CCCCO[C@H](CN(C)C(=O)CCCN(C)C)[C@@H](C)CN([C@@H](C)CO)C(=O)c2cc(NC(=O)Nc3ccc4c(c3)OCO4)ccc2O1	none
C[C@H](NC(=O)C[C@@H]1C[C@H]2c3cc(NC(=O)Nc4ccc(C(F)(F)F)cc4)ccc3O[C@H]2[C@H](CO)O1)c1ccccc1	DUX4 txn inh -14
O=C(C[C@@H]1C[C@@H]2c3cc(NC(=O)Cc4ccncc4)ccc3O[C@@H]2[C@@H](CO)O1)NCc1cccc(F)c1	none
CCC(=O)N1CC(=O)N2[C@H](CO)[C@H](c3ccc(C#CC(C)C)cc3)[C@H]2C1	none
COc1ccc(NC(=O)N(C)C[C@H]2Oc3ccc(NC(=O)CCN4CCOCC4)cc3C(=O)N([C@@H](C)CO)C[C@@H]2C)cc1	none
N#C[C@H]1[C@@H](c2ccc(-c3cccnc3)cc2)[C@H](CO)N1C(=O)C1CC1	none
CCCNC(=O)C[C@H]1C[C@@H]2c3cc(NS(=O)(=O)c4ccc(F)cc4)ccc3O[C@@H]2[C@H](CO)O1	none
O=C(C[C@H]1CC[C@@H]2[C@H](COC[C@@H](O)CN2C(=O)c2ccccc2)O1)N1CCOCC1	none
COc1ccc(CN2[C@@H]3CN(C(=O)NC(C)C)c4ccccc4[C@@H]3[C@@H]2CO)cc1	none
CCC(=O)N1CCCCN2[C@H](C1)[C@H](c1ccc(-c3ccc(F)cc3)cc1)[C@@H]2CO	none
CC(C)(C)S(=O)N1Cc2cc(C(=O)NCc3ccc(Oc4ccccc4)cc3)nc(-c3cccc(-c4cccc(F)c4)c3)c2[C@@H]1CCO (stereo partly drawn)	none
CCCC(=O)N1CCC2(CC1)CN(Cc1ccc(Cl)cc1)[C@@H](CO)c1[nH]c3cc(OC)ccc3c12	DUX4 txn inh -50.4
O=C(Nc1cccc(F)c1)N1CCCCN2[C@H](CO)[C@H](c3ccc(-c4ccncc4)cc3)[C@@H]2C1	none
O=C(C1CC1)N1CCCCN2[C@H](CO)[C@H](c3ccc(-c4cccc(F)c4)cc3)[C@@H]2C1	DUX4 txn inh -22
Cc1ccccc1-c1cnc2c(c1)C(=O)N([C@H](C)CO)C[C@H](C)[C@H](CN(C)CC1CCOCC1)O2	none
C[C@@H]1CN([C@H](C)CO)C(=O)c2c(c3ccccc3n2C)-c2ccccc2CO[C@H]1CN(C)C(=O)c1cc(Cl)cc(Cl)c1	DUX4 txn inh -41
C/C=C/c1ccc(C2[C@@H]3CN(C(=O)Cc4ccccc4)C[C@H]2N3)cc1 (stereo partly drawn)	none
